Screens: PubChem BioAssay, National Center for Advancing Translational Sciences (NCATS)
Compounds with a hit are over-represented: about 5.3% of the library has one in this group of screens.
FBPA coupling cs: qHTS Assay for Inhibitors of Fructose-1,6-bisphosphate Aldolase from Giardia Lamblia: Coupling assay counterscreen. coupling enzyme system counterscreen, AmpLite Red fluorescence. activity change, negative = inhibition, % at 58.2 µM, hits read low. hit rate 0.67% among 290,000. AID 2472, 2010; in the data active = activity change below about -30%
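First, compound is pin-transferred into glyceraldehyde-3-phosphate coupling-enzyme reagent at 57.5 uM final and held 10 min at RT. Next, substrate, coupling system and AmpLite Red are added. After 20 min RT, fluorescence (525/598 nm) is read.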
Sfp PPTase inh: qHTS Assay for Inhibitors of Bacillus subtilis Sfp phosphopantetheinyl transferase (PPTase); 4'-phosphopantetheinyl transferase ffp (Bacillus subtilis), Q9F4F7; Biochemical Sfp PPTase activity, qHTS; Potency, µM, for inactives: largest response in the series, negative = inhibition, actives largely listed as inhibitors; hit rate 3.5% among 310,000; AID 1490, 2009;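 note: the enzyme is Sfp with the accession as filed and its product quenches rhodamine fluorescence; potency is the fitted concentration of half-maximal effect; 0% = enzyme reaction without inhibitor and -100% = no enzyme wells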
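Buffer: 50 mM Hepes-Na pH 7.6, 10 mM MgCl2, 0.01% Nonidet P-40, 0.01% BSA. Enzyme 15 nM, pre-exposed to compound 15 min; substrates then added and fluorescence change tracked over 30 min.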
KDM4E inh: qHTS Assay for Inhibitors of Human Jumonji Domain Containing 2E (JMJD2E) | Lysine-specific demethylase 4E (Homo sapiens), B2RXH2 | JMJD2E catalytic domain, FDH-coupled NADH fluorescence (FDH is formaldehyde dehydrogenase) | Potency, µM (series often up to 57.1 µM), inactives show at the top dose activity change, negative = inhibition, hits mostly inhibitors | hit rate 1.6% among 230,000 | AID 2147, 2009; active = well fitted inhibition curve with a large enough effect, not every such curve was filed as active; inconclusive = small, poorly fitted or top-dose-only effect, or another doubt; inactive = no such curve, though single readings can be large or run the other way;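 note: potency is the fitted concentration of half-maximal effect; 0% = wells with enzyme and -100% = buffer wells without enzyme; nearly all actives have a fitted effect of over 50% in size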
Target sequence (B2RXH2 1-337 limits assumed): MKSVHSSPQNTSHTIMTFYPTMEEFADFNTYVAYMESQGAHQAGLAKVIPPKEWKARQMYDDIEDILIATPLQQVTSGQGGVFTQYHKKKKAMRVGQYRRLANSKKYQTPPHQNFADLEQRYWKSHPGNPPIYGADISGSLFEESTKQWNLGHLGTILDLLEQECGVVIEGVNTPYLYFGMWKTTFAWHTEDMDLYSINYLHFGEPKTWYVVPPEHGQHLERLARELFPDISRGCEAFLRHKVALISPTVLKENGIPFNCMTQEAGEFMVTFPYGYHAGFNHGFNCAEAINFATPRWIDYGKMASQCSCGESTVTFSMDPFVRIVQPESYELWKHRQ
Tau FP inhib: qHTS for Inhibitors of Tau Fibril Formation, Fluorescence Polarization. hit rate 0.39% among 280,000. Potency, µM (highest dose often 57.7 µM), for the others: at the top dose activity, negative = inhibition, actives largely listed as inhibitors. Microtubule-associated protein tau (Homo sapiens), P10636. K18 P301L tau heparin fibrillization, Alexa594 FP, 6 h; note: potency is the fitted concentration of half-maximal effect; nearly all actives have a fitted effect of over 55% in size
Target sequence (P10636 561-689 P618L limits assumed): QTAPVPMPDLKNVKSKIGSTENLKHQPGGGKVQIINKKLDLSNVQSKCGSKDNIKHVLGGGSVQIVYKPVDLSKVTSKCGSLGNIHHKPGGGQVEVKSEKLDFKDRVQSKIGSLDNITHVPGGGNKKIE
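Human K18 P301L fragment (15 uM unlabeled plus 0.24 uM Alexa 594-labeled) in 100 mM sodium acetate pH 7 with compound, aggregation induced by 20 uM heparin for 6 hr at 37 C. ThT (30 uM) added for 1 hr, then Alexa 594 FP read.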
Tau fluor counter: Counterscreen qHTS for Inhibitors of Tau Fibril Formation, Fluorescence Polarization; tau K18 P301L Alexa594 fluorescence, heparin fibrillization; Potency, µM (doses to about 57.7 µM), inactives show top-dose activity change, negative = decrease; hit rate 0.93% among 280,000; note: potency is the fitted concentration of half-maximal effect; nearly all actives have a fitted effect of over 55% in size
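Human tau K18 P301L (15 uM unlabeled, 0.24 uM Alexa 594-labeled) in 100 mM sodium acetate pH 7 with 20 uM heparin, 6 hr at 37 C. ThT 30 uM added, 1 hr ambient; Alexa 594 FP and total fluorescence read at 555/632 nm.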
Tau ThT inhib: qHTS for Inhibitors of Tau Fibril Formation, Thioflavin T Binding; AID 1460, 2008; Potency, µM (series often up to 57.4 µM), for the others: at the highest dose activity, negative = inhibition, actives largely listed as inhibitors; Microtubule-associated protein tau (Homo sapiens), P10636; hit rate 2.1% among 270,000; recombinant tau K18 P301L (four-repeat tau fragment), heparin-induced fibrillization, ThT fluorescence; note: potency is the fitted concentration of half-maximal effect; nearly all actives have a fitted effect of over 55% in size
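In this qHTS, human K18 P301L tau is incubated with compound and heparin for 6 hr at 37 C, and Thioflavin T fluorescence then reports fibril load.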
* marks the source's active call; other numbers are inactive results; u = inconclusive; x = no result shown; [ ] = remark or other dose. Unless noted, calls come from the whole dose curve; as a rule, active = well fitted curve in the direction sought with a large enough effect; inconclusive = small, poorly fitted or top-dose-only effect, or another doubt; inactive = no such curve, though single readings can be large; an effect the other way counts as inactive or inconclusive. Unless noted, % is set by controls: 0 for no effect and ±100 for the full control effect.

SMILES | FBPA coupling cs | Sfp PPTase inh | KDM4E inh | Tau FP inhib | Tau fluor counter | Tau ThT inhib
CC(=O)c1ccc(NC(=O)COc2ccccc2-c2nc(-c3ccc(C)cc3)no2)cc1 | x | x | x | 16.2% | u | u
Nc1ccc(N2CCCCC2)cc1N1CCCCC1 | -7.2 | 31.6µM* | -12.4% | u | u | u
CC(C)[C@H](NC(=O)[C@H](CC(=O)O)NC(=O)CNC(=O)[C@@H](N)CCCN=C(N)N)C(=O)O | -0.2 | 9.1% | x | x | x | x
O=C1N=c2ccccc2=C1c1sc(NS(=O)(=O)Cc2ccccc2)nc1O | 9.6 | -4.5% | 5.5% | 5.5% | -19.6% | 7.94µM*
O=C(NCCCCN1CCOCC1)c1cc2ccccc2o1 | -2.8 | 4.3% | x | x | x | x
O=C(COC(=O)c1ccc([N+](=O)[O-])s1)Nc1ncc(C(F)(F)F)cc1Cl | -11.9 | u | 20µM* | -4.5% | -16.1% | u
COc1ccc(Nc2sc(C(=O)Nc3cccc(Cl)c3)c(N)c2C(=O)Nc2ccccc2OC)cc1 | -0.2 | 5.7% | -14.5% | 13.8% | 11.2µM*[quencher] | u
C(C#CCCCCCCCCC[n+]1ccccc1)#CCCCCCCCCC[n+]1ccccc1 | -0.4 | 50.1µM* | x | x | x | x
CSc1nc(NCCOCCO)c2sc3nc(-c4ccco4)c4c(c3c2n1)CCC4 | 1.7 | 35.5µM* | u | -7.9% | -8.1% | u
CCCCN(CC)C(=O)Nc1ccc2c(c1)N(C)C(=O)c1ccccc1S2 | x | x | x | u | u | -27.8%
Cc1ccc(C)c(NC(=O)CN(C)C(=O)c2cccc(S(=O)(=O)N3CCN(Cc4ccccc4)CC3)c2)c1 | x | 2.6% | x | x | x | x
NCCC[C@@H](CC(=O)N[C@@H]1CCNC[C@H]1C(=O)N[C@H](CC(=O)N[C@@H](CCC(=O)O)CC(=O)O)Cc1c[nH]c2ccccc12)NC(=O)C[C@H](Cc1c[nH]c2ccccc12)NC(=O)[C@@H]1CNCC[C@H]1N | -4.2 | -17.1% | u | 2.0% | -1.3% | -5.3%
CCCCCCC#CC1C=CC(Oc2ccc(C=O)cc2)C(CO)O1 (stereo unspecified) | -0.7 | 5.3% | x | 1.6%[11.6 µM] | 0.4%[11.6 µM] | -2.3%[11.5 µM]
O=C(c1cccs1)c1no[n+]([O-])c1C(=O)c1cccs1 | -67.0* | 31.6µM* | u | u | u | u
CN(C)C(=O)c1ccc(-c2nc(NCc3cccnc3)c3ccccc3n2)cc1 | -2.1 | -2.5% | -12.6% | -4.0% | -0.3% | -1.8%
CC(C)n1c(SCC(=O)Nc2nncs2)nnc1-c1ccco1 | x | 20µM* | x | x | x | x
Oc1csc(Cc2nc(-c3ccccc3F)cs2)n1 | 1.3 | -15.1% | -4.7% | -3.6% | u | 14.1µM*
O=C(NCc1ccc(Cl)cc1)C1CCCN(c2ncnc3onc(-c4ccc(F)cc4)c23)C1 (stereo unspecified) | x | x | x | -5.2% | u | -10.0%
CCOC(=O)C1=C(O)/C(=C/c2cc(OC)c(OC)c(OC)c2)N=C1C | x | 89.1µM* | -10.8% | -2.3% | -6.5% | u
O=C(/C=C/c1ccc(Br)cc1)c1ccc(NC2=NCCCS2)cc1 | -11.1 | 39.8µM* | 6.3% | 9.6% | 6.3% | 8.2%
COc1ccc2c(c1)O[C@@H](c1ccc3c(c1)OCO3)[C@H](OC(=O)N[C@H]1CCCc3ccccc31)C2=O | 0.7 | -9.3% | 5.6% | -4.9% | -8.6% | -11.9%
Oc1ccc(NC(=S)Nc2ccc(O)cc2)cc1 | -22.6 | 44.7µM* | u | u | u | 10µM*
O=C(Nc1cc(C(F)(F)F)ccc1Cl)c1cnn(-c2ccccc2)c1-n1cccc1 | x | x | x | u | -14.9% | -7.4%
CN1CCN(C2=NC(=O)/C(=C/c3ccccc3OS(=O)(=O)c3ccccc3)S2)CC1 | 1.1 | 20µM* | -10.6% | -0.9% | -1.0% | -1.7%
CC1(C)c2ccccc2N2CCC(=O)NC21/C=C/c1ccco1 (stereo unspecified) | 2.1 | 39.8µM* | u | -3.6% | -10.7% | u
SMILES | FBPA coupling cs | Sfp PPTase inh | KDM4E inh | Tau FP inhib | Tau fluor counter | Tau ThT inhib
COc1cc2c3nnc(-c4ccc(F)cc4)c-3cn(Cc3cccc(F)c3)c2cc1OC | 1.5 | 44.7µM* | u | -0.8% | -18.0% | -5.6%
COc1ccc(N=C2SCC(c3ccccc3)=NN2C)cc1 | -1.3 | -7.4% | -5.6% | 0.6% | u | u
CCOC(=O)/C=C/C(=O)Nc1cccc([N+](=O)[O-])c1 | -11.9 | 2.82µM* | 4.0% | 7.1% | 2.0% | 1.3%
COc1ccccc1C(=O)Nc1nc(-c2cccs2)c(NC(C)=O)s1 | 0.7 | -18.2% | u | u | -25.7% | -18.3%
Fc1ccccc1N1CCN(CC2CC3C=CC2C3)CC1 (stereo unspecified) | -1.3 | -12.5% | -15.9% | -5.9% | -9.6% | -13.5%
COc1ccc(N2CCN(c3csc4ccc(Cl)cc4c3=O)CC2)cc1 | x | x | x | 3.9% | -21.6% | 6.31µM*
NS(=O)(=O)c1ccc(N/N=C/c2cn(-c3ccccc3)nc2-c2ccccc2)c([N+](=O)[O-])c1 | 0.0 | -1.1% | 2.0% | 3.7% | 17.8µM*[quencher] | 15.8µM*
CNc1ncncc1-c1ccccc1C(F)(F)F | 0.5 | u | x | x | x | x
S=c1[nH]nc(-c2cccc(Br)c2)o1 | 8.9 | 10.9% | u | 9.3% | 4.1% | -7.6%
O=C(CSc1ccccn1)N/N=C/c1cc([N+](=O)[O-])ccc1O | 9.8 | 17.3% | 12.6µM* | 11.2% | -9.9% | u
Cc1cccc(OCC(=O)NCC(=O)N=Nc2c(O)[nH]c3ccc([N+](=O)[O-])cc23)c1 | -1.1 | -16.5% | x | x | x | x
O=C(c1cccs1)N1N=C(c2ccc(O)cc2)CC1c1ccccc1 (stereo unspecified) | 0.2 | 17.8µM* | -8.9% | u | u | 5.8%
OCCNCc1cccc(OCc2ccc(Cl)cc2)c1 | 0.4 | 14.4% | 3.2% | -2.2% | 1.9% | 3.9%
CCOC(=O)CN1C(=O)C(=O)c2cccc(C)c21 | -47.6* | -2.9% | -0.6% | u | -4.7% | -13.4%
N#Cc1c(N)sc(=S)c2c1CCN(Cc1ccccc1)C2 | -59.0* | 3.55µM* | u | u | u | 1.26µM*
CCOC(=O)c1ccc(N2C(=O)c3[nH]nc(-c4ccc(C)cc4)c3C2c2cccc(F)c2)cc1 (stereo unspecified) | x | x | x | u | -22.9% | -3.2%
Cc1c(NC(=O)/C(C#N)=C/c2ccc(-c3cccc(Cl)c3)o2)c(=O)n(-c2ccccc2)n1C | 2.6 | -9.2% | 9.7% | 8.3% | -7.2% | 12.6µM*
COc1ccc(C(=O)CCC(=O)N2CCN(c3ccc([N+](=O)[O-])cc3)CC2)cc1 | -4.3 | -11.6% | x | x | x | x
COc1ccc(NC(=S)N2CCN(C(c3ccccc3)c3ccccc3)CC2)cc1OC | 2.3 | 16.2% | -3.9% | 15.8% | -27.7% | -12.6%
